Each structure is given as a SMILES string. Compounds without any hit were thinned out: in the full panel of roughly 79,000, 15% have a hit. The source made the active and inactive calls. Rule as the data show it: active = growth inhibition above about 70%; inactive = the rest.

The nature of one test: NCI Yeast Anticancer Drug Screen. Data for the wt1 strain (AID 149).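 Also: 0% = growth of vehicle-treated wt1 cultures.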 Conditions: S. cerevisiae wt1 strain (SPY 50644) growth inhibition; at 1.2 µM; active compounds read high. Summed up:
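Growth inhibition read against vehicle controls after compound exposure of the wt1 yeast strain.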
Take `COc1ccc2nc(N/N=C/c3sccc3C)cc(C)c2c1`: the growth inhibition is -39% (inactive).

For `O=C(O)/C=C\C(=O)NNc1ccc(Br)cc1`, the growth inhibition is 2% (inactive).

Regarding `CCN(CC)CCSc1c2ccccc2nc2cc(NCC(=O)Nc3ccccc3-c3ccccc3NC(=O)CNc3ccc4c(SCCN(CC)CC)c5ccccc5nc4c3)ccc12`, the growth inhibition was -21% (inactive).

Take `COc1ccc(C(=O)NCCN(C)C)c2nc3ccccc3cc12`: the growth inhibition is -11% (inactive).

Regarding `O=c1[nH]c(=O)n(CCCO)cc1F`, the growth inhibition is -32% (inactive).

On to `CCCC(=O)OC(OC(=O)CCC)c1ccc([N+](=O)[O-])o1`, for which the growth inhibition is -3% (inactive).

Take `O=C(/C(=C/c1ccccc1)CBr)c1ccccc1`: the growth inhibition is 0% (inactive).

With `O=C(Cc1ccccc1F)NC1=C(Cl)C(=O)c2ccccc2C1=O`, the growth inhibition was 1% (inactive).

For the compound `Cc1cccc(N2CCN(C(=O)/C(=C/c3ccccc3)NC(=O)c3ccccc3)CC2)c1`, the growth inhibition is -3% (inactive).

In the case of `Cc1ccc2nc(N/N=C/c3ccc(C)s3)cc(C)c2c1`, the growth inhibition is -27% (inactive).

For the compound `COc1ccc2cc(CN3CCC(C4CCN(Cc5ccc6cc(OC)ccc6c5)CC4)CC3)ccc2c1`, the growth inhibition is -1% (inactive).

In the case of `CC[C@@]1(OC(=O)CN(C)C)C(=O)OCc2c1cc1n(c2=O)Cc2cc3ccccc3nc2-1`, the growth inhibition is -1% (inactive).

The test is the same for the next values; noted with them: S. cerevisiae wt1 strain (SPY 50644) growth inhibition; at 3.7 µM; active compounds read high.
As for `COc1ccc2nc(N/N=C/c3sccc3C)cc(C)c2c1`, the growth inhibition was -32% (inactive).

`O=C(O)/C=C\C(=O)NNc1ccc(Br)cc1`: the growth inhibition is 97% (active).

`CCN(CC)CCSc1c2ccccc2nc2cc(NCC(=O)Nc3ccccc3-c3ccccc3NC(=O)CNc3ccc4c(SCCN(CC)CC)c5ccccc5nc4c3)ccc12`: the growth inhibition is -16% (inactive).

Consider `COc1ccc(C(=O)NCCN(C)C)c2nc3ccccc3cc12`, for which the growth inhibition is 21% (inactive).

Regarding `O=c1[nH]c(=O)n(CCCO)cc1F`, the growth inhibition was 0% (inactive).

`CCCC(=O)OC(OC(=O)CCC)c1ccc([N+](=O)[O-])o1`: the growth inhibition is -2% (inactive).

As for `O=C(/C(=C/c1ccccc1)CBr)c1ccccc1`, the growth inhibition was 11% (inactive).

In the case of `O=C(Cc1ccccc1F)NC1=C(Cl)C(=O)c2ccccc2C1=O`, the growth inhibition was 0% (inactive).

As to `Cc1cccc(N2CCN(C(=O)/C(=C/c3ccccc3)NC(=O)c3ccccc3)CC2)c1`, the growth inhibition is -1% (inactive).

Turning to `Cc1ccc2nc(N/N=C/c3ccc(C)s3)cc(C)c2c1`, the growth inhibition was -18% (inactive).

On to `COc1ccc2cc(CN3CCC(C4CCN(Cc5ccc6cc(OC)ccc6c5)CC4)CC3)ccc2c1`, for which the growth inhibition is -16% (inactive).

As to `CC[C@@]1(OC(=O)CN(C)C)C(=O)OCc2c1cc1n(c2=O)Cc2cc3ccccc3nc2-1`, the growth inhibition is 1% (inactive).

Still in this test, the particulars now being: S. cerevisiae wt1 strain (SPY 50644) growth inhibition; at 11.0 µM; active compounds read high.
As to `COc1ccc2nc(N/N=C/c3sccc3C)cc(C)c2c1`, the growth inhibition was -6% (inactive).

For `O=C(O)/C=C\C(=O)NNc1ccc(Br)cc1`, the growth inhibition is 99% (active).

For `CCN(CC)CCSc1c2ccccc2nc2cc(NCC(=O)Nc3ccccc3-c3ccccc3NC(=O)CNc3ccc4c(SCCN(CC)CC)c5ccccc5nc4c3)ccc12`, the growth inhibition was -25% (inactive).

As to `COc1ccc(C(=O)NCCN(C)C)c2nc3ccccc3cc12`, the growth inhibition is -2% (inactive).

`O=c1[nH]c(=O)n(CCCO)cc1F`: the growth inhibition was -9% (inactive).

Take `CCCC(=O)OC(OC(=O)CCC)c1ccc([N+](=O)[O-])o1`: the growth inhibition was -1% (inactive).

Turning to `O=C(/C(=C/c1ccccc1)CBr)c1ccccc1`, the growth inhibition is 43% (inactive).

Regarding `O=C(Cc1ccccc1F)NC1=C(Cl)C(=O)c2ccccc2C1=O`, the growth inhibition is 0% (inactive).

Take `Cc1cccc(N2CCN(C(=O)/C(=C/c3ccccc3)NC(=O)c3ccccc3)CC2)c1`: the growth inhibition is -2% (inactive).

Consider `Cc1ccc2nc(N/N=C/c3ccc(C)s3)cc(C)c2c1`, for which the growth inhibition is 1% (inactive).

On to `COc1ccc2cc(CN3CCC(C4CCN(Cc5ccc6cc(OC)ccc6c5)CC4)CC3)ccc2c1`, for which the growth inhibition is 5% (inactive).

On to `CC[C@@]1(OC(=O)CN(C)C)C(=O)OCc2c1cc1n(c2=O)Cc2cc3ccccc3nc2-1`, for which the growth inhibition is 23% (inactive).

Still in this test, the particulars now being: S. cerevisiae wt1 strain (SPY 50644) growth inhibition; at 33.0 µM; active compounds read high.
In the case of `COc1ccc2nc(N/N=C/c3sccc3C)cc(C)c2c1`, the growth inhibition is 96% (active).

Turning to `O=C(O)/C=C\C(=O)NNc1ccc(Br)cc1`, the growth inhibition was 99% (active).

As for `CCN(CC)CCSc1c2ccccc2nc2cc(NCC(=O)Nc3ccccc3-c3ccccc3NC(=O)CNc3ccc4c(SCCN(CC)CC)c5ccccc5nc4c3)ccc12`, the growth inhibition is 23% (inactive).

Take `COc1ccc(C(=O)NCCN(C)C)c2nc3ccccc3cc12`: the growth inhibition is -6% (inactive).

Consider `O=c1[nH]c(=O)n(CCCO)cc1F`, for which the growth inhibition was 4% (inactive).

On to `CCCC(=O)OC(OC(=O)CCC)c1ccc([N+](=O)[O-])o1`, for which the growth inhibition is 2% (inactive).

In the case of `O=C(/C(=C/c1ccccc1)CBr)c1ccccc1`, the growth inhibition was 90% (active).

For `O=C(Cc1ccccc1F)NC1=C(Cl)C(=O)c2ccccc2C1=O`, the growth inhibition was 9% (inactive).

Regarding `Cc1cccc(N2CCN(C(=O)/C(=C/c3ccccc3)NC(=O)c3ccccc3)CC2)c1`, the growth inhibition is 24% (inactive).

On to `Cc1ccc2nc(N/N=C/c3ccc(C)s3)cc(C)c2c1`, for which the growth inhibition is 99% (active).

For `COc1ccc2cc(CN3CCC(C4CCN(Cc5ccc6cc(OC)ccc6c5)CC4)CC3)ccc2c1`, the growth inhibition was 8% (inactive).

For `CC[C@@]1(OC(=O)CN(C)C)C(=O)OCc2c1cc1n(c2=O)Cc2cc3ccccc3nc2-1`, the growth inhibition is 85% (active).

Values taken from PubChem BioAssay (NCI).
